Results filed as inconclusive are left out. Activity calls are given as the source filed them. Unless noted, calls follow the shape of the dose curve; as a rule, active = well fitted curve in the direction sought with a large enough effect; inconclusive = small, poorly fitted or top-dose-only effect, or another doubt; inactive = no such curve, though single readings can be large; an effect the other way counts as inactive or inconclusive.

A short description of assay [1]: qHTS assay for small molecule antagonists of peroxisome proliferator-activated receptor delta signaling (AID 588535; active = well fitted inhibition curve with a large enough effect in the signal ratio, with a control signal flat, not every such curve was filed as active; the % refers to the signal ratio;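 as to max response: cells co-treated with a PPAR-delta agonist as stimulator during compound exposure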). The conditions noted are these: HEK293T PPARd-UAS-bla, beta-lactamase FRET ratio, 18 h; 460 nm channel. The gist of the method: (§1)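 Compounds tested in titration on PPAR-delta-UAS-bla HEK293T cells grown in charcoal/dextran-stripped serum (2%); beta-lactamase activity read via CCF4 emission at 460 and 530 nm.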
(In general: qHTS replaces the single test concentration by a dilution series.)

In assay [2] the target is Peroxisome proliferator-activated receptor delta (Homo sapiens) (UniProt Q03181). The description is as above. The conditions noted are these: HEK293T PPARd-UAS-bla, beta-lactamase FRET ratio, 18 h; series mostly up to 76.7 µM. The gist of the method: as §1
Peroxisome proliferator-activated receptor delta (Homo sapiens), sequence (Q03181 whole entry, looked up): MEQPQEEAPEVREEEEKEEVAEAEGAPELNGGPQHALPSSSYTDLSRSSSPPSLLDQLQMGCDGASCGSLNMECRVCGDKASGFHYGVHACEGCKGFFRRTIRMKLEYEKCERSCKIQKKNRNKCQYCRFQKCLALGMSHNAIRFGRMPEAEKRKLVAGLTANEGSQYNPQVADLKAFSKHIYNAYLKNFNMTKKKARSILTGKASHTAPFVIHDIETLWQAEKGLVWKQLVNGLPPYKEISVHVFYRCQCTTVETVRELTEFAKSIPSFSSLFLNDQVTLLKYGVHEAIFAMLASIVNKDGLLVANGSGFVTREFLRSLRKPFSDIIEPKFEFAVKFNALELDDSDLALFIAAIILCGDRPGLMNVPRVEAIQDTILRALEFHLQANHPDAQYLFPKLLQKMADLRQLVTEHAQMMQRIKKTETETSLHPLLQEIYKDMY
The target of assay [3] is Vitamin D3 receptor (Homo sapiens) (UniProt P11473). Put plainly: qHTS assay for small molecule antagonists of vitamin D receptor signaling (AID 588541; calls by dose curve;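 also: receptor activated by calcitriol during compound treatment; % is scaled to controls: 0 for no effect and ±100 for the full control effect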). The conditions noted are these: HEK293T VDR-UAS-bla, beta-lactamase ratio, antagonist mode; series mostly up to 76.7 µM. Put shortly:
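VDR-UAS-bla HEK293T cells (2000/well, 2% charcoal-stripped FBS) were treated with titrated compounds plus 1-alpha,25-dihydroxyvitamin D3 (50 nM or 3 nM final) for 16 h at 37 C. CCF4 beta-lactamase fluorescence was read; Hill fits gave IC50.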

For assay [4] the target is unchanged. Put plainly: qHTS assay for small molecule agonists of vitamin D receptor signaling (AID 588543; calls by dose curve;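 also: 0% = DMSO basal and 100% = reference agonist control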). The conditions noted are these: HEK293T VDR-UAS-bla, beta-lactamase ratio, 16 h; series mostly up to 76.8 µM. The gist of the method:
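GeneBLAzer VDR-UAS-bla HEK293T cells in 2% charcoal-stripped FBS medium were dosed with compound titrations for 16 h at 37 °C; CCF4 β-lactamase readout (405 nm ex, 460/530 nm em). EC50 and efficacy from Hill fits, normalized to 50 nM calcitriol (100%) and DMSO (0%).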

A short description of assay [5]: qHTS assay for small molecule agonists of retinoid X receptor alpha signaling (AID 588544; calls by dose curve;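 as to activation: 0% = DMSO basal wells and 100% = reference agonist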). The conditions noted are these: HEK293T RXRa-UAS-bla, beta-lactamase reporter, 18 h; 530 nm emission.
The target in assay [6] is Retinoic acid receptor RXR-alpha (Homo sapiens) (UniProt P19793). The assay is described as above. The conditions noted are these: HEK293T RXRa-UAS-bla, beta-lactamase reporter, 18 h; series mostly up to 76.7 µM.
Retinoic acid receptor RXR-alpha (Homo sapiens), sequence (P19793 whole entry, looked up): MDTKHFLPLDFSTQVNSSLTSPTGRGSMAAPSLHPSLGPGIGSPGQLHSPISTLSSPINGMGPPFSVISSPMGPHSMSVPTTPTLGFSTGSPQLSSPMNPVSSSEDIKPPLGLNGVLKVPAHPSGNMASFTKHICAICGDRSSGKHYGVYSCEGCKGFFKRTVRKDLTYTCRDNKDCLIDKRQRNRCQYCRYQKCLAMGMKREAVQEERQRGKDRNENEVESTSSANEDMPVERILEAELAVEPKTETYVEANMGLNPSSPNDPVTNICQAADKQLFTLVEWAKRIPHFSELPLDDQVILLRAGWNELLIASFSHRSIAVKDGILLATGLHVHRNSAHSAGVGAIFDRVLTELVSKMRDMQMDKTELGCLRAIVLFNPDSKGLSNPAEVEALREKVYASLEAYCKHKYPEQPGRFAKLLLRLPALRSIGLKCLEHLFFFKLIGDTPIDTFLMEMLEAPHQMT
In assay [7] the target is Thyroid hormone receptor beta (Homo sapiens) (UniProt P10828). The experiment in a line: qHTS assay for small molecule agonists of thyroid hormone receptor beta signaling (AID 588545; calls by dose curve). The conditions noted are these: TR-UAS-bla GripTite HEK 293, beta-lactamase ratio, agonist mode, 18 h; series mostly up to 76.7 µM. The gist of the method:
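HEK 293 TR-UAS-bla; agonist mode; 18 hrs, 37 C; CCF4, ex 405/em 460 and 530 nm; norm. T3 10 nM = 100%, DMSO = 0%; Hill fit → EC50, efficacy.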

Assay [8] is described as follows: qHTS assay for small molecule antagonists of retinoid X receptor alpha signaling (AID 588546; active = well fitted inhibition curve with a large enough effect in the signal ratio, with a control signal flat, not every such curve was filed as active; the % refers to the signal ratio;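 also: cells stimulated with 9-cis-retinoic acid as agonist; % is scaled to controls: 0 for no effect and ±100 for the full control effect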). The conditions noted are these: HEK293T RXRa-UAS-bla, beta-lactamase ratio, antagonist mode; measured here: W530 green channel, cytotoxicity proxy. The gist of the method: (§2)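 Beta-lactamase reporter inhibition, read as CCF4 fluorescence ratio (ex 405, em 460/530 nm) after 2 h at RT. HEK293T UAS-bla cells, 2500/well, were stimulated with 9-cis-RA at 500 or 100 nM final alongside test compound for 18 h at 37 C.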

A short description of assay [9]: qHTS assay for small molecule activators of the p53 signaling pathway (AID 651743; active = well fitted activation curve with a large enough effect in the signal ratio, not every such curve was filed as active; the % refers to the signal ratio; also: % of control where 0% means no effect). The conditions noted are these: HCT-116 p53RE-bla, beta-lactamase FRET ratio, 16 h; activation: stronger effect = higher value. Put shortly: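 Here HCT-116 cells with an integrated p53-responsive beta-lactamase gene were incubated with compounds (16 hours, 37 C) after a 5-hour plating period; beta-lactamase activity was detected as fluorescence intensity via B/G FRET substrate.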

The nature of assay [10]: qHTS assay for small molecule activators of the nuclear factor-kappa B (NF-kB) signaling pathway (AID 651749; active = well fitted activation curve with a large enough effect in the signal ratio; the % refers to the signal ratio; also: % of control where 0% means no effect). The conditions noted are these: NF-kB-bla ME-180 cells, beta-lactamase FRET ratio, 16 h; activation: stronger effect = higher value. Put shortly: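 Beta-lactamase reporter expression, controlled by NF-kB response elements in ME-180 cells, was quantified fluorometrically via FRET disruption; cells at 2,000/well had been incubated with 23 nL test compound for 16 hr.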

Assay [11] is described as follows: qHTS assay for environmental chemicals that activate the Aryl hydrocarbon Receptor (AhR) signaling pathway (AID 651777). Also: % of control where 0% means no effect; nearly all actives have a fitted effect of over 15% in size. The conditions noted are these: 1A2-DRE human hepatoma cells, luciferase, 24 h; activation: stronger effect = higher value. Put shortly:
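Measured luciferase activity, read 30 min after One-Glo addition at room temperature, from human hepatoma cells bearing a dioxin response element–CYP1A2 promoter reporter and exposed to compound for 24 hr at 37 C.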

The target of assay [12] is Peroxisome proliferator-activated receptor alpha (Homo sapiens) (UniProt Q07869). Put plainly: qHTS assay for small molecule agonists of the peroxisome proliferator-activated receptor alpha (PPARalpha) signaling pathway (AID 651778). Also: % of control where 0% means no effect. The conditions noted are these: PathHunter PPARalpha complementation, chemiluminescence, 6 h; max response: stronger effect = higher value. The gist of the method: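 Cells plated at 2,000/well and held overnight at 37 C, 5% CO2, then compound added by pin tool for 6 hr; after PathHunter detection reagent and 60 min at room temperature, chemiluminescence from enzyme complementation was read.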
Peroxisome proliferator-activated receptor alpha (Homo sapiens), sequence (Q07869 whole entry, looked up): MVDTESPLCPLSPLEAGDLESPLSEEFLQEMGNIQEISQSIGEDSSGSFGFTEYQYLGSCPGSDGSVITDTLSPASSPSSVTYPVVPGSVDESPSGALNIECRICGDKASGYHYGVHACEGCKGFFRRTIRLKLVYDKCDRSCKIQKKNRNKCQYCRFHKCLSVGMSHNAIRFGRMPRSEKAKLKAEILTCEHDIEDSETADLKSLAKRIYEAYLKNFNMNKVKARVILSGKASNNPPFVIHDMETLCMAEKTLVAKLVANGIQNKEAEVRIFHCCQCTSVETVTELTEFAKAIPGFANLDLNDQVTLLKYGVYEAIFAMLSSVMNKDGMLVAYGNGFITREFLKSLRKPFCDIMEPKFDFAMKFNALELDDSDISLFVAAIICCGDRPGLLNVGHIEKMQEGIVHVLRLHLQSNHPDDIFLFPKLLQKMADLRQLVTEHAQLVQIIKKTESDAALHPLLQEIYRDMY

A short description of assay [13]: qHTS assay for small molecule agonists of the antioxidant response element (ARE) signaling pathway measured by Nrf2-dependant transcriptional activity (AID 720636; active = well fitted curve in the direction sought with a large enough effect in the repeat runs; an effect the other way counts as inactive or inconclusive;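 also: HepG2 cells with an ARE-driven luciferase reporter; % of control where 0% means no effect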). The conditions noted are these: ARE-luc HepG2, Nrf2 luciferase reporter, 16 h; series mostly up to 92.4 µM. The gist of the method:
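In HepG2 cells engineered with an Nrf2-responsive luciferase gene, ARE induction was quantified as luminescence after 16 hr compound treatment at 37 C.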

Assay [14] in a line: qHTS assay for small molecule agonists of the antioxidant response element (ARE) signaling pathway measured by Nrf2-dependant transcriptional activity - cell viability counter screen (AID 720653; active = well fitted curve in the direction sought with a large enough effect in the repeat runs; an effect the other way counts as inactive or inconclusive; also: % is scaled to controls: 0 for no effect and ±100 for the full control effect). The conditions noted are these: ARE-bla HepG2 viability, CellTiter-Glo ATP luminescence, 16 h; max response: stronger effect = lower value. The gist of the method: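 ARE-bla HepG2 cells (2,000/well) rested 5 hrs at 37C/5% CO2, then exposed to compounds in DMSO for 16 hrs. Viability was read in the same wells as intracellular ATP by luminescence, 30 min at room temperature after reagent addition.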

The nature of assay [15]: qHTS assay for cell viability of HEK293 cells (AID 743288). Also: % is scaled to controls: 0 for no effect and ±100 for the full control effect; nearly all actives have a fitted effect of over 50% in size. The conditions noted are these: ATP luminescence (CellTiter-Glo), 18 h; max response: stronger effect = lower value. The gist of the method: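 After 18 h compound exposure at 37 C, parental HEK293 cells (2,000/well) are lysed with CellTiter-Glo and luminescence is read following 30 min at room temperature.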
Assay [16] can be described thus: qHTS assay for cell viability of the p53RE-bla HCT-116 cell line (AID 743292). Also: % is scaled to controls: 0 for no effect and ±100 for the full control effect; nearly all actives have a fitted effect of over 55% in size. The conditions noted are these: p53RE-bla HCT-116 viability, ATP luminescence, 16 h; series mostly up to 95 µM. The gist of the method: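 Intracellular ATP of p53RE-bla HCT-116 cells measured by luciferase luminescence following 16 h compound incubation at 37 C; DMSO-only wells served as vehicle controls.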

Assay [17] has as its target Nuclear receptor subfamily 1 group I member 2 (Rattus norvegicus) (UniProt Q9R1A7). The experiment in a line: qHTS assay for small molecule activators of the rat pregnane X receptor (rPXR) signaling pathway (AID 651751; call rule not given here; also: 0% is about no effect). The conditions noted are these: rPXR reporter cells, luciferase (One-Glo), 24 h.
Assay [18] in a line: qHTS assay for small molecule activators of the human pregnane X receptor (PXR) signaling pathway (AID 720659; call rule not given here; also: 0% is about no effect). The conditions noted are these: DPX-2 HepG2 CYP3A4-luciferase, 24 h; series mostly up to 92.3 µM.
Assay [19] concerns the target Retinoic acid receptor RXR-alpha (Homo sapiens) (UniProt P19793). Put plainly: qHTS assay for small molecule antagonists of retinoid X receptor alpha signaling (AID 588546).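 Also: cells stimulated with 9-cis-retinoic acid as agonist; % is scaled to controls: 0 for no effect and ±100 for the full control effect.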 The conditions noted are these: HEK293T RXRa-UAS-bla, beta-lactamase ratio, antagonist mode. Put shortly:
as §2

Assay [20] has as its target Peroxisome proliferator-activated receptor gamma (Homo sapiens) (UniProt P37231). The experiment in a line: qHTS assay for small molecule agonists of peroxisome proliferator-activated receptor gamma signaling (AID 588536; active = well fitted curve in the direction sought with a large enough effect in the signal ratio, with a control signal flat, not every such curve was filed as active; the % refers to the signal ratio). The conditions noted are these: HEK293 PPARg-UAS-bla, beta-lactamase ratio, 16 h, percent of rosiglitazone response, DMSO as zero; series mostly up to 76.7 µM. The gist of the method: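 Beta-lactamase reporter read-out: CCF4 fluorescence (ex 405, em 460/530 nm) after 2 h at RT. HEK293 GeneBLAzer cells were treated for 16 h at 37 C. Hill fits gave EC50 and efficacy versus 2 uM rosiglitazone (100%) and DMSO (0%).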

Vitamin D3 receptor (Homo sapiens), sequence (P11473 whole entry, looked up): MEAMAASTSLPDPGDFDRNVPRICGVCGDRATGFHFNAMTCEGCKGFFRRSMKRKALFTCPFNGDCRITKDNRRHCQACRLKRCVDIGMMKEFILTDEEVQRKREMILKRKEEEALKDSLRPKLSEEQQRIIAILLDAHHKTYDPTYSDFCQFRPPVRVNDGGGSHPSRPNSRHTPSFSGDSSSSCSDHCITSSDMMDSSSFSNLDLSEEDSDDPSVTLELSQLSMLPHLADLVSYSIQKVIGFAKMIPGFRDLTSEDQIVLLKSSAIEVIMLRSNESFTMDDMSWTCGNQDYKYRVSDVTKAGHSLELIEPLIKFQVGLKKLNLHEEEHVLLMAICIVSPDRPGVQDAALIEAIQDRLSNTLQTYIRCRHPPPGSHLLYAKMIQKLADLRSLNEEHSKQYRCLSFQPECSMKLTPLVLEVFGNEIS
Peroxisome proliferator-activated receptor gamma (Homo sapiens), sequence (P37231 whole entry, looked up): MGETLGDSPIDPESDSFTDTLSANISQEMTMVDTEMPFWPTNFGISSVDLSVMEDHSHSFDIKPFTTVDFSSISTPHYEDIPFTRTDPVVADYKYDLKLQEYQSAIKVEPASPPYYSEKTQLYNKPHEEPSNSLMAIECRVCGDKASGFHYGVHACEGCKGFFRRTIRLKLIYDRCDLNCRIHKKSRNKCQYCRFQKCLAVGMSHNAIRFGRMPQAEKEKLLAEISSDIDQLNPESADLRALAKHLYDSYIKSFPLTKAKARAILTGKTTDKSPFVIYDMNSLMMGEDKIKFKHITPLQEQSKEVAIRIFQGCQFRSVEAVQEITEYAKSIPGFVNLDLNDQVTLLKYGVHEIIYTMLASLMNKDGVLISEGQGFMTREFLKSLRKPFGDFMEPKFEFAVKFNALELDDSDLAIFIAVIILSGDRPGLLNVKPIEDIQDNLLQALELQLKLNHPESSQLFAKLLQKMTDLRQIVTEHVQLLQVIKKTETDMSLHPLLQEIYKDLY
Thyroid hormone receptor beta (Homo sapiens), sequence (P10828 whole entry, looked up): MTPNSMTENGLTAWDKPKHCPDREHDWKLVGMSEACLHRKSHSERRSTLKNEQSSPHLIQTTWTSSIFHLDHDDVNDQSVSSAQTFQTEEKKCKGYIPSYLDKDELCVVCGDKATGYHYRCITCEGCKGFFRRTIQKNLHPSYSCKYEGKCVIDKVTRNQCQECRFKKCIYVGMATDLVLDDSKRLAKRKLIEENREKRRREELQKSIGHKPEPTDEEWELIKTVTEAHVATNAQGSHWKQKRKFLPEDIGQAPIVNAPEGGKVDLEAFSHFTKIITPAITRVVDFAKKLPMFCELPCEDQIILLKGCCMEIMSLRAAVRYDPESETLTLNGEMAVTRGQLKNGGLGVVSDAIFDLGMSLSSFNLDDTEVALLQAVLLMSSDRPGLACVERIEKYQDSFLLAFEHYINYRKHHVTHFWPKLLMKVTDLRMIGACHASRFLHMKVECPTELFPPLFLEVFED
Nuclear receptor subfamily 1 group I member 2 (Rattus norvegicus), sequence (Q9R1A7 whole entry, looked up): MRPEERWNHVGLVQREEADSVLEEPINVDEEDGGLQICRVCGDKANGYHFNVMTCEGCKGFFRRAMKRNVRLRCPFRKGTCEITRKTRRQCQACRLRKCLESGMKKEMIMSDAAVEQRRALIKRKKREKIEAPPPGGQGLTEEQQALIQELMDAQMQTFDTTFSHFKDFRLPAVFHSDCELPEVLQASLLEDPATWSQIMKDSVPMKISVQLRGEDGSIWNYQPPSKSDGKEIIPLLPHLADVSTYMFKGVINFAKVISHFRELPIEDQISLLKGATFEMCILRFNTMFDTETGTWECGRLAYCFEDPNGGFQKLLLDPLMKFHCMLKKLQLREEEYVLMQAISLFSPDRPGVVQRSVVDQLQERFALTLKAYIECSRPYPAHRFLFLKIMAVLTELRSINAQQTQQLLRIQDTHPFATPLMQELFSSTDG

As to `CC(C)(C)c1n[nH]c(=O)n(N)c1=O`, the max response was -9.84% in assay [1]; -20% in [5]; -5.34% in [8]; 0.89% (inactive) in assay [12]; -8.89% (inactive) in assay [14]; -15.1% (inactive) in assay [15]. Further, the max response in assay [17] was 8.96% (inactive). The Potency entry in [2], in [3], in assay [6], in assay [7], in [13] and in assay [16] was “inactive” in each case. Also, the result in assay [4] and in assay [18] was inactive. Also, the activation in [9] is 1.96% (inactive); in assay [10], 0.103% (inactive); in assay [11], -0.927% (inactive).
With `c1ccc2cc3c(ccc4ccccc43)cc2c1`, the max response was 4.49% in assay [5]; -11.9% in assay [8]; -3.27% (inactive) in assay [19]; -0.566% (inactive) in assay [12]; -18.2% (inactive) in assay [14]; -8% (inactive) in assay [15]. Besides, the Potency result in [6], in assay [7] and in assay [16] was “inactive” each time.
`CCCCCCCCCCCCO`: the max response is 3.59% in [1]; -12.2% in assay [5]; -2.04% in [8]; 8.28% (inactive) in assay [19]; -0.593% (inactive) in assay [12]; -4.36% (inactive) in assay [14]. In addition, in assay [17], the max response is 1.35% (inactive). The Potency entry in [2], in assay [3], in assay [6], in [7], in assay [13] and in [16] was “inactive” in each case. Moreover, the outcome in assay [20] and in [18] was inactive. The activation in [9] was -3.58% (inactive); in [11], 2.81% (inactive).
Regarding `COc1ccc(OC)c(OC)c1`, the outcome in [20], in [4] and in assay [18] was inactive. The Potency result in [3], in [6], in assay [7] and in assay [13] was “inactive” in each case. In addition, the max response in assay [5] is -0.39%; in assay [8], -10%; in [19], 2.37% (inactive); in assay [12] it was 0.14% (inactive); in assay [15], -1.79% (inactive); in assay [17] it was 3.06% (inactive). For the same compound, the activation is -1.46% (inactive) in assay [9] and 0.552% (inactive) in [11].
`Cc1ccc(Cl)cc1Cl`: the result in assay [4] and in [18] was inactive. In addition, the Potency entry in assay [7], in assay [13] and in assay [16] was “inactive” in each case. Further, the max response in assay [8] was -6.55%; in assay [19], -30.4% (inactive); in assay [12], -0.243% (inactive); in assay [14] it was 7.57% (inactive); in assay [15] it was -8.46% (inactive); in assay [17], 1.69% (inactive). In addition, the activation in [9] is 1.63% (inactive); in assay [10], -1.58% (inactive).
Consider `C[Si](C)(C)N[Si](C)(C)C`, for which the result in [20] and in assay [4] was inactive. The max response is -0.733% in [5]; -10.7% in assay [8]; 1.24% (inactive) in assay [19]; -0.0059% (inactive) in [12]; 1.14% (inactive) in assay [14]. Also, the Potency result in assay [6], in assay [7], in assay [13] and in assay [16] was “inactive” throughout. Also, the activation is 1.4% (inactive) in [9] and 1.22% (inactive) in assay [11].
With `CCCCCCCC(=O)OC`, the max response is 18.8% in [1]; 14.7% in assay [5]; -15% in assay [8]; -8.88% (inactive) in [19]; -3.16% (inactive) in assay [12]; -6.4% (inactive) in [15]. The max response in assay [17] is 2.14% (inactive). Further, the Potency result in assay [2], in [6], in [7], in assay [13] and in assay [16] was “inactive” each time. Also, the result in assay [20], in [4] and in assay [18] was inactive. Moreover, the activation in [9] was 3.63% (inactive); in [10], -1.19% (inactive); in assay [11], -2.72% (inactive).

For the origin of these results see PubChem BioAssay (NCATS).
